Results: PubChem BioAssay (EPA / NIEHS)
Where a structure was tested more than once in an assay, its records may differ in their call. Active and inactive are the calls of the source. The calls were made as follows: active = hit-call score of the fitted dose curve at least 0.9, where 1 is the maximum; inactive = score below 0.9.

What was measured:
[1] = read-out: Monokine induced gamma interferon (MIG), CXCL9 (gene 4283); experiment: BSK_BE3C_MIG: BioMAP Diversity Plus: BE3C Assay for Monokine induced gamma interferon (MIG) Biomarker Activity (AID 2283035); details: primary human bronchial epithelial cells; actives raise or lower the signal
How it was run: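 hu bronchial epithelial 1° cells, 24 h cpd; MIG by ELISA; bidirectional fit, DMSO = baseline.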

[2] = read-out: Transforming growth factor beta 1 (TGFb1), TGFB1 (gene 7040); experiment: BSK_BE3C_TGFb1: BioMAP Diversity Plus: BE3C Assay for Transforming growth factor beta 1 (TGFb1) Biomarker Activity (AID 2283036); details: primary human bronchial epithelial cells; actives raise or lower the signal
How it was run: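 ELISA readout of TGF-b1 from human lung bronchial epithelial primary cells, taken 24 h post-treatment. Gain or loss of signal fitted relative to DMSO baseline, with parallel SRB staining for overt cytotoxicity.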

[3] = read-out: Plasminogen activator inhibitor-1 (PAI1), SERPINE1 (gene 5054); experiment: BSK_BE3C_PAI1: BioMAP Diversity Plus: BE3C Assay for Plasminogen activator inhibitor-1 (PAI1) Biomarker Activity (AID 2283037); details: primary human bronchial epithelial cells; actives raise or lower the signal
How it was run: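 PAI-1 was measured by ELISA in human primary bronchial epithelial cultures 24 h after chemical dosing, with cytotoxicity checked by SRB total-protein staining in parallel cultures. Activity was fitted in both directions relative to DMSO.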

[4] = read-out: urokinase plasminogen activator (uPA), PLAU (gene 5328); experiment: BSK_BE3C_uPA: BioMAP Diversity Plus: BE3C Assay for urokinase plasminogen activator (uPA) Biomarker Activity (AID 2283038); details: primary human bronchial epithelial cells; actives raise or lower the signal
How it was run: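 Bronchial epithelial cells (human, primary); chemical 24 h; uPA by ELISA; bidirectional fit vs DMSO. SRB (0.1%, after 10% TCA fixation, 560 nm) in parallel cultures for cytotoxicity.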

[5] = read-out: Urokinase-type plasminogen activator receptor (uPAR), PLAUR (gene 5329); experiment: BSK_BE3C_uPAR: BioMAP Diversity Plus: BE3C Assay for Urokinase-type plasminogen activator receptor (uPAR) Biomarker Activity (AID 2283039); details: primary human bronchial epithelial cells; actives raise or lower the signal
How it was run: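 uPAR levels were measured by ELISA after 24 h compound treatment of primary human bronchial epithelial cells, fitted in both directions relative to DMSO. Parallel SRB staining served as the cytotoxicity read-out.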

[6] = read-out: Interleukin-6 (IL6), IL6 (gene 3569); experiment: BSK_CASM3C_IL6: BioMAP Diversity Plus: CASM3C Assay for Interleukin-6 (IL6) Biomarker Activity for (AID 2283040); details: primary human coronary artery smooth muscle cells; actives raise or lower the signal
[7] = read-out: Tissue plasminogen activator (tPA), PLAT (gene 5327); experiment: BSK_BE3C_tPA: BioMAP Diversity Plus: BE3C Assay for Tissue plasminogen activator (tPA) Biomarker Activity (AID 2283041); details: primary human bronchial epithelial cells; actives raise or lower the signal
How it was run: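 tPA measured by ELISA 24 h after dosing human primary bronchial epithelial cells (BE3C system). Changes in either direction were fitted against DMSO. Parallel cultures were stained with SRB to flag overt cytotoxicity.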

[8] = read-out: Interleukin-8 (IL8), CXCL8 (gene 3576); experiment: BSK_CASM3C_IL8: BioMAP Diversity Plus: CASM3C Assay for Interleukin-8 (IL8) Biomarker Activity (AID 2283042); details: primary human coronary artery smooth muscle cells; actives raise or lower the signal;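 also: IL-8 protein level quantified by ELISA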
[9] = read-out: Human Leukocyte Antigen - DR isotype (HLADR), HLA-DRA (gene 3122); experiment: BSK_CASM3C_HLADR: BioMAP Diversity Plus: CASM3C Assay for Human Leukocyte Antigen - DR isotype (HLADR) Biomarker Activity (AID 2283043); details: primary human coronary artery smooth muscle cells; actives raise or lower the signal;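 also: cell-surface HLA-DR protein level quantified by ELISA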
[10] = read-out: Macrophage colony-stimulating factor (MCSF), CSF1 (gene 1435); experiment: BSK_CASM3C_MCSF: BioMAP Diversity Plus: CASM3C Assay for Macrophage colony-stimulating factor (MCSF) Biomarker Activity (AID 2283044); details: primary human coronary artery smooth muscle cells; actives raise or lower the signal;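 also: M-CSF protein amount quantified by ELISA after 24 h exposure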
[11] = read-out: Low-density lipoprotein receptor (LDLR), LDLR (gene 3949); experiment: BSK_CASM3C_LDLR: BioMAP Diversity Plus: CASM3C Assay for Low-density lipoprotein receptor (LDLR) Biomarker Activity (AID 2283045); details: primary human coronary artery smooth muscle cells; actives raise or lower the signal;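 also: LDLR protein level on the cell surface quantified by ELISA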
[12] = read-out: Monocyte Chemoattractant Protein-1 (MCP1), CCL2 (gene 6347); experiment: BSK_CASM3C_MCP1: BioMAP Diversity Plus: CASM3C Assay for Monocyte Chemoattractant Protein-1 (MCP1) Biomarker Activity (AID 2283046); details: primary human coronary artery smooth muscle cells; actives raise or lower the signal;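 also: MCP-1 level quantified by ELISA 24 h after dosing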
[13] = BSK_CASM3C_Proliferation: Cell Proliferation Assessment in the BioMAP Diversity Plus: CASM3C Assay (AID 2283047); details: primary human coronary artery smooth muscle cells;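 also: sulforhodamine B total protein stain as relative cell number at 560 nm; sub-confluent cells exposed 48 h before staining; fitted both ways against DMSO so gain or loss of cell number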
[14] = read-out: Monokine induced gamma interferon (MIG), CXCL9 (gene 4283); experiment: BSK_CASM3C_MIG: BioMAP Diversity Plus: CASM3C Assay for Monokine induced gamma interferon (MIG) Biomarker Activity (AID 2283048); details: primary human coronary artery smooth muscle cells; actives raise or lower the signal;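 also: MIG protein level measured by ELISA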
[15] = read-out: serum amyloid A (SAA), SAA1 (gene 6288); experiment: BSK_CASM3C_SAA: BioMAP Diversity Plus: CASM3C Assay for serum amyloid A (SAA) Biomarker Activity (AID 2283049); details: primary human coronary artery smooth muscle cells; actives raise or lower the signal;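 also: SAA protein level quantified by ELISA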
[16] = BSK_CASM3C_SRB: Viability Assessment in the BioMAP Diversity Plus: CASM3C Assay (AID 2283050); details: primary human coronary artery smooth muscle cells
[17] = read-out: Thrombomodulin, THBD (gene 7056); experiment: BSK_CASM3C_Thrombomodulin: BioMAP Diversity Plus: CASM3C Assay for Thrombomodulin Biomarker Activity (AID 2283051); details: primary human coronary artery smooth muscle cells; actives raise or lower the signal;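 also: thrombomodulin protein level measured by ELISA 24 h after dosing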
[18] = read-out: Tissue Factor, F3 (gene 2152); experiment: BSK_CASM3C_TissueFactor: BioMAP Diversity Plus: CASM3C Assay for Tissue Factor Biomarker Activity (AID 2283052); details: primary human coronary artery smooth muscle cells; actives raise or lower the signal;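 also: cell surface tissue factor protein level read by ELISA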
[19] = read-out: Interferon-gamma inducible Protein 10 (IP10), CXCL10 (gene 3627); experiment: BSK_hDFCGF_IP10: BioMAP Diversity Plus: hDFCGF Assay for Interferon-gamma inducible Protein 10 (IP10) Biomarker Activity (AID 2283053); details: primary human foreskin fibroblasts; actives raise or lower the signal
How it was run: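 ELISA quantification of IP-10 after a 24 h chemical exposure of human dermal foreskin fibroblast primary cultures. Both increases and decreases versus DMSO fitted.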

[20] = read-out: Urokinase-type plasminogen activator receptor (uPAR), PLAUR (gene 5329); experiment: BSK_CASM3C_uPAR: BioMAP Diversity Plus: CASM3C Assay for Urokinase-type plasminogen activator receptor (uPAR) Biomarker Activity (AID 2283054); details: primary human coronary artery smooth muscle cells; actives raise or lower the signal;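 also: cell-surface uPAR protein level quantified by ELISA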

Measured: AC50

CC(C)(C)c1cc(O)ccc1O
active: [3] 14 µM | [9] 20 µM | [10] 20 µM | [13] 29.6 µM | [17] 14.7 µM | [18] 11.2 µM | [19] 4.87 µM
inactive: [1] | [2] | [4] | [5] | [6] | [7] | [8] | [11] | [12] | [14] | [15] | [16] | [20]

O=C(O)C(F)(F)C(F)(F)C(F)(F)C(F)(F)C(F)(F)C(F)(F)F
inactive: [1] | [2] | [3] | [4] | [5] | [6] | [7] | [8] | [9] | [10] | [11] | [12] | [13] | [14] | [15] | [16] | [17] | [18] | [19] | [20]

CC(=O)OC(c1ccccc1)C(Cl)(Cl)Cl (centres undefined)
inactive: [1] | [3] | [4] | [5] | [6] | [7] | [8] | [9] | [10] | [11] | [12] | [13] | [14] | [15] | [16] | [17] | [18] | [19] | [20]

COC(=O)Cc1ccccc1
inactive: [1] | [3] | [4] | [5] | [6] | [7] | [8] | [9] | [10] | [11] | [12] | [13] | [14] | [15] | [16] | [17] | [18] | [19] | [20]

O=C1C2(Cl)C3(Cl)C4(Cl)C(Cl)(Cl)C5(Cl)C3(Cl)C1(Cl)C5(Cl)C24Cl (centres undefined)
active: [1] 9.37 µM | [2] 5.28 µM | [3] 8.29 µM | [4] 5.32 µM | [5] 6.12 µM | [6] 33.5 µM | [7] 3 µM | [8] 35.6 µM | [9] 14.9 µM | [10] 26.6 µM | [11] 10.5 µM | [12] 31.3 µM | [13] 6.61 µM | [14] 34.2 µM | [15] 23.3 µM | [16] 24 µM | [17] 33.6 µM | [18] 19.3 µM | [19] 4.03 µM | [20] 18 µM

CCOC(=O)/C=C(C)/C=C/C[C@@H](C)CCCC(C)C
inactive: [3] | [8]
active: [1] 30 µM | [2] 20 µM | [4] 20 µM | [5] 20 µM | [6] 30.7 µM | [7] 9.78 µM | [9] 18.5 µM | [10] 26.6 µM | [11] 27.2 µM | [12] 31.9 µM | [13] 29 µM | [14] 30 µM | [15] 33.1 µM | [16] 31 µM | [17] 35.8 µM | [18] 20 µM | [19] 31.4 µM | [20] 30.9 µM

O=C(O)CCC(F)(C(F)(F)F)C(F)(F)F
active: [10] 23.9 µM | [15] 17.9 µM | [19] 1.93 µM
inactive: [1] | [3] | [4] | [5] | [6] | [7] | [8] | [9] | [10] | [11] | [12] | [13] | [14] | [15] | [16] | [17] | [18] | [19] | [20]

CCOP(=S)(OCC)SCSP(=S)(OCC)OCC
inactive: [1] | [2] | [3] | [4] | [5] | [6] | [7] | [8] | [9] | [10] | [11] | [12] | [13] | [14] | [15] | [16] | [17] | [18] | [20]
active: [19] 13.9 µM

ClC1=C(Cl)[C@]2(Cl)[C@H]3[C@H]([C@H]4C=C[C@H]3C4)[C@@]1(Cl)C2(Cl)Cl
inactive: [1] | [4] | [5] | [6] | [7] | [8] | [10] | [11] | [12] | [14] | [15] | [16] | [17] | [19] | [20]
active: [2] 3.12 µM | [3] 3.97 µM | [9] 5.83 µM | [13] 8.26 µM | [18] 0.266 µM

C(=NC1CCCCC1)=NC1CCCCC1
inactive: [2] | [3] | [7] | [8]
active: [1] 36.3 µM | [4] 31.8 µM | [5] 20 µM | [6] 36.8 µM | [9] 20 µM | [10] 26.1 µM | [11] 34.5 µM | [12] 32.8 µM | [14] 33.5 µM | [15] 35.7 µM | [16] 20 µM | [17] 34.5 µM | [18] 25.1 µM | [19] 11.7 µM | [20] 26.8 µM

OCc1ccco1
inactive: [1] | [2] | [3] | [4] | [5] | [6] | [7] | [8] | [9] | [10] | [11] | [12] | [13] | [14] | [15] | [16] | [17] | [18] | [19] | [20]
